Results on 21 compounds are retold here after PubChem BioAssay (EPA / NIEHS).

Conditions in all cases: mRNA level, 48 h; actives raise or lower the signal
Read-out in experiment [1]: Lipase C (LIPC), LIPC (gene 3990)
In words: LTEA_HepaRG_LIPC: Life Technologies and Expression Analysis (LTEA) Assay for Lipase C (LIPC) using HepaRG (AID 2283514). The essentials:
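Differentiated human HepaRG cells in serum-free induction medium were exposed in duplicate for 48 h to eight concentrations (top 100 uM, half-log steps, 0.5% DMSO). LIPC mRNA was quantified by TaqMan qRT-PCR, normalized to ACTB, GAPDH and POLR2A, with bidirectional fitting versus DMSO.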

Read-out in experiment [2]: Lipoprotein lipase (LPL), LPL (gene 4023)
The experiment can be described thus: LTEA_HepaRG_LPL: Life Technologies and Expression Analysis (LTEA) Assay for Lipoprotein lipase (LPL) using HepaRG (AID 2283515). The essentials:
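Differentiated human HepaRG cells in serum-free induction medium were exposed in duplicate for 48 h to eight half-log concentrations (top 100 uM) in 0.5% DMSO. LPL mRNA was quantified by TaqMan qRT-PCR, normalized to ACTB, GAPDH and POLR2A.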

Read-out in experiment [3]: MicroRNA 122 (MIR122), gene 406906
In words: LTEA_HepaRG_MIR122: Life Technologies and Expression Analysis (LTEA) Assay for MicroRNA 122 (MIR122) using HepaRG (AID 2283516). Also: the transcript read is the microRNA miR-122. The gist of the method:
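Differentiated human HepaRG cells in serum-free induction medium exposed 48 h to 8 half-log concentrations from 100 uM in 0.5% DMSO, duplicate. MIR122 quantified by Fluidigm TaqMan qRT-PCR, normalised to ACTB, GAPDH, POLR2A; fold change fitted bidirectionally versus DMSO.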

Read-out in experiment [4]: matrix metalloproteinase-10 (MMP10), MMP10 (gene 4319)
The experiment can be described thus: LTEA_HepaRG_MMP10: Life Technologies and Expression Analysis (LTEA) Assay for matrix metalloproteinase-10 (MMP10) using HepaRG (AID 2283517). The gist of the method: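 HepaRG, collagen I, ~100,000 cells/well; serum-free induction medium; 48 h exposure, duplicate, 8-pt half-log to 100 uM, 0.5% DMSO. Readout: TaqMan qRT-PCR, normalized to ACTB/GAPDH/POLR2A; bidirectional fit vs DMSO.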

Read-out in experiment [5]: matrix metalloproteinase-3 (MMP3), MMP3 (gene 4314)
In words: LTEA_HepaRG_MMP3: Life Technologies and Expression Analysis (LTEA) Assay for matrix metalloproteinase-3 (MMP3) using HepaRG (AID 2283519). The gist of the method: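 Differentiated human HepaRG cells, plated 48 h on collagen I, were exposed in duplicate for 48 h in serum-free induction medium to eight half-log concentrations up to 100 uM in 0.5% DMSO. MMP3 mRNA was quantified by TaqMan qRT-PCR, normalised to ACTB, GAPDH and POLR2A.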

Read-out in experiment [6]: Paternally Expressed 10 (PEG10), PEG10 (gene 23089)
The experiment can be described thus: LTEA_HepaRG_PEG10: Life Technologies and Expression Analysis (LTEA) Assay for Paternally Expressed 10 (PEG10) using HepaRG (AID 2283520). The essentials:
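Differentiated HepaRG cells exposed 48 h in serum-free induction medium to eight half-log concentrations topping at 100 uM, 0.5% DMSO, in duplicate. PEG10 mRNA quantified by TaqMan qRT-PCR, normalized to ACTB, GAPDH and POLR2A; bidirectional fit versus DMSO.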

Read-out in experiment [7]: Phosphatase and tensin (PTEN), PTEN (gene 5728)
In words: LTEA_HepaRG_PTEN: Life Technologies and Expression Analysis (LTEA) Assay for Phosphatase and tensin (PTEN) using HepaRG (AID 2283523). The essentials:
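Differentiated human HepaRG cells, plated 48 h then switched to serum-free induction medium, were exposed in duplicate for 48 h to eight half-log concentrations up to 100 uM in 0.5% DMSO. PTEN mRNA measured by TaqMan qRT-PCR, normalized to ACTB/GAPDH/POLR2A, bidirectional fit versus DMSO.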

Read-out in experiment [8]: solute carrier (SLC22A1), SLC22A1 (gene 6580)
The experiment can be described thus: LTEA_HepaRG_SLC22A1: Life Technologies and Expression Analysis (LTEA) Assay for solute carrier (SLC22A1) using HepaRG (AID 2283524). The gist of the method: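 Human HepaRG cells were plated 48 h, switched to serum-free induction medium, then exposed in duplicate for 48 h to 8-point half-log series from 100 uM in 0.5% DMSO. SLC22A1 mRNA measured by qRT-PCR, normalized to ACTB/GAPDH/POLR2A, fitted bidirectionally versus DMSO.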

Read-out in experiment [9]: MYC, MYC (gene 4609)
In words: LTEA_HepaRG_MYC: Life Technologies and Expression Analysis (LTEA) Assay for MYC using HepaRG (AID 2283518). The gist of the method:
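MYC transcript changes, up or down relative to 0.5% DMSO, from TaqMan qRT-PCR normalized to three housekeeping genes. Human HepaRG cultures received chemicals for 48 h at eight half-log concentrations up to 100 uM, in duplicate.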

Read-out in experiment [10]: Protein phosphatase 2A (PPP2R4), PTPA (gene 5524)
In words: LTEA_HepaRG_PPP2R4: Life Technologies and Expression Analysis (LTEA) Assay for Protein phosphatase 2A (PPP2R4) using HepaRG (AID 2283522). The gist of the method: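 Differentiated human HepaRG cells in serum-free induction medium were exposed 48 h to 8 concentrations (top 100 µM, half-log steps, duplicate) in 0.5% DMSO. PPP2R4 mRNA was measured by TaqMan qRT-PCR, normalised to ACTB, GAPDH and POLR2A, and fitted bidirectionally versus DMSO.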

The structures appear in SMILES notation. Calls of active or inactive are those of the source. The calls were made as follows: active = hit-call score of the fitted dose curve at least 0.9, where 1 is the maximum; inactive = score below 0.9.

For `Cc1cccc(N)c1`, the call in experiment [1], in experiment [2], in [3], in experiment [4], in experiment [5] and in experiment [6] was inactive. The outcome in [7] and in [8] was inactive.

`CC(C)(C)c1ccc(O)cc1`: the outcome in [1], in experiment [2], in experiment [4], in [5], in experiment [6] and in [7] was inactive. Besides, the call in experiment [8] was inactive. For the same compound, the AC50 in [3] was 197 nM (active).

As for `CCOc1ccc(C(C)(C)COCc2cccc(Oc3ccccc3)c2)cc1`, the call in experiment [1], in [2], in [3], in experiment [4], in [5] and in [6] was inactive. Moreover, the result in [7] and in experiment [8] was inactive.

For `O=[N+]([O-])c1ccccc1`, the compound was classed as inactive in experiment [1], in experiment [2], in experiment [3], in experiment [4], in experiment [9] and in experiment [5]. The result in [6], in experiment [7] and in [8] was inactive.

On to `c1cc2c3c(cccc3c1)CC2`, for which the call in [1], in experiment [2], in [3], in experiment [4], in experiment [5] and in [6] was inactive. For the same compound, the call in [7] and in experiment [8] was inactive.

Regarding `OCC1CO1` (centres undefined), the outcome in experiment [1], in experiment [2], in experiment [3], in experiment [4], in [5] and in [6] was inactive. Moreover, the call in experiment [10], in experiment [7] and in [8] was inactive.

Take `O=C(O)C(Cl)Cl`: the compound was called inactive in experiment [1], in [2], in experiment [3], in experiment [4], in experiment [5] and in experiment [6]. Besides, the call in [7] and in experiment [8] was inactive.

As for `CCOP(=S)(Oc1ccc([N+](=O)[O-])cc1)c1ccccc1` (centres undefined), the outcome in [1], in experiment [2], in experiment [3], in [4], in experiment [5] and in experiment [6] was inactive. In addition, the result in [8] was inactive. In addition, in [7], the half-maximal activity concentration (AC50) was 42.2 nM (active).

For the compound `CCCCN(CCCC)SN(C)C(=O)Oc1cccc2c1OC(C)(C)C2`, the call in experiment [1], in experiment [2], in [3], in [4], in [5] and in experiment [6] was inactive. The compound was classed as inactive in experiment [7] and in experiment [8].

As for `ClC1=C(Cl)C2(Cl)C3C(Cl)C(Cl)CC3C1(Cl)C2(Cl)Cl` (centres undefined), the figures for the AC50 in experiment [1], in [5] and in experiment [6] were 43700 nM (active), 23600 nM (active) and 2310 nM (active), respectively. Further, the compound was called inactive in [2], in experiment [3], in [4], in experiment [7] and in experiment [8].

Take `CCOS(=O)(=O)OCC`: the compound was classed as inactive in experiment [1], in experiment [2], in [3], in experiment [4], in experiment [5] and in experiment [6]. Besides, the outcome in [7] and in experiment [8] was inactive.

For `CCCCN(CCCC)N=O`, the call in experiment [1], in experiment [2], in [3], in experiment [4], in experiment [5] and in experiment [6] was inactive. The outcome in [10], in experiment [7] and in experiment [8] was inactive.

On to `CC(Cl)(Cl)C(=O)O`, for which the compound was classed as inactive in experiment [1], in [2], in experiment [3], in experiment [4], in experiment [5] and in experiment [6]. In addition, the result in experiment [7] and in [8] was inactive.

For `CCOC(=O)c1ccccc1C(=O)OCC`, the call in [1], in experiment [2], in experiment [3], in experiment [4], in experiment [5] and in [6] was inactive. In addition, the call in [10], in [7] and in [8] was inactive.

Regarding `ClC(Cl)c1ccccc1`, the outcome in experiment [1], in experiment [2], in experiment [3], in [4], in experiment [5] and in experiment [6] was inactive. Moreover, the call in [7] and in experiment [8] was inactive.

Consider `CC(C)(C)OOC(C)(C)C`, for which the call in experiment [1], in [2], in experiment [3], in experiment [4], in experiment [5] and in [6] was inactive. Besides, the outcome in experiment [7] and in experiment [8] was inactive.

With `CCCCCCCc1ccc(O)cc1`, the compound was classed as inactive in [1], in experiment [2], in experiment [3], in experiment [4], in experiment [9] and in experiment [5]. The compound was called inactive in experiment [6], in experiment [7] and in experiment [8].

Turning to `CSC(C)(C)C=NO`, the compound was classed as inactive in experiment [1], in [2], in [3], in experiment [4], in experiment [5] and in [6]. Further, the outcome in experiment [7] and in experiment [8] was inactive.

As to `Nc1cc2c3c(c1)C(c1ccccc1)=N[C@@H](NC(=O)c1cccnc1)C(=O)N3CC2`, the result in experiment [1], in [2], in [3], in experiment [4], in experiment [5] and in [6] was inactive. For the same compound, the outcome in [7] and in [8] was inactive.

For the compound `CCN(CC)c1ccccc1`, the outcome in experiment [1], in experiment [2], in [3], in experiment [4], in experiment [5] and in experiment [6] was inactive. Moreover, the compound was classed as inactive in experiment [7] and in [8].

For the compound `O=P1(N(CCCl)CCCl)NCCCO1` (centres undefined), the compound was called inactive in [1], in experiment [2], in experiment [3], in experiment [4], in experiment [9] and in experiment [5]. For the same compound, the call in experiment [6], in [7] and in [8] was inactive.

In general, AC50 refers to the concentration giving half of the maximal activity seen.
